Reference: the supplement of paper PMC11732987, “Enantioselective OTUD7B fragment discovery through chemoproteomics screening and high-throughput optimisation” (Communications Chemistry, 2025)

Tests used:
Test in all cases: log2 ratio of Biotin-Ahx-Ub-VS probe labelling (fragment/DMSO); higher = less target engagement (more negative = stronger competition), active = hit call of the paper (q ≤ 0.05, log2 ratio ≤ -1)
Details in all cases: compound concentration: 200 uM; treatment time: 3 h
[1] = target: USP34 (UniProt Q70CQ2)
Chain of USP34 (Q70CQ2 whole entry, the tested form may be a part): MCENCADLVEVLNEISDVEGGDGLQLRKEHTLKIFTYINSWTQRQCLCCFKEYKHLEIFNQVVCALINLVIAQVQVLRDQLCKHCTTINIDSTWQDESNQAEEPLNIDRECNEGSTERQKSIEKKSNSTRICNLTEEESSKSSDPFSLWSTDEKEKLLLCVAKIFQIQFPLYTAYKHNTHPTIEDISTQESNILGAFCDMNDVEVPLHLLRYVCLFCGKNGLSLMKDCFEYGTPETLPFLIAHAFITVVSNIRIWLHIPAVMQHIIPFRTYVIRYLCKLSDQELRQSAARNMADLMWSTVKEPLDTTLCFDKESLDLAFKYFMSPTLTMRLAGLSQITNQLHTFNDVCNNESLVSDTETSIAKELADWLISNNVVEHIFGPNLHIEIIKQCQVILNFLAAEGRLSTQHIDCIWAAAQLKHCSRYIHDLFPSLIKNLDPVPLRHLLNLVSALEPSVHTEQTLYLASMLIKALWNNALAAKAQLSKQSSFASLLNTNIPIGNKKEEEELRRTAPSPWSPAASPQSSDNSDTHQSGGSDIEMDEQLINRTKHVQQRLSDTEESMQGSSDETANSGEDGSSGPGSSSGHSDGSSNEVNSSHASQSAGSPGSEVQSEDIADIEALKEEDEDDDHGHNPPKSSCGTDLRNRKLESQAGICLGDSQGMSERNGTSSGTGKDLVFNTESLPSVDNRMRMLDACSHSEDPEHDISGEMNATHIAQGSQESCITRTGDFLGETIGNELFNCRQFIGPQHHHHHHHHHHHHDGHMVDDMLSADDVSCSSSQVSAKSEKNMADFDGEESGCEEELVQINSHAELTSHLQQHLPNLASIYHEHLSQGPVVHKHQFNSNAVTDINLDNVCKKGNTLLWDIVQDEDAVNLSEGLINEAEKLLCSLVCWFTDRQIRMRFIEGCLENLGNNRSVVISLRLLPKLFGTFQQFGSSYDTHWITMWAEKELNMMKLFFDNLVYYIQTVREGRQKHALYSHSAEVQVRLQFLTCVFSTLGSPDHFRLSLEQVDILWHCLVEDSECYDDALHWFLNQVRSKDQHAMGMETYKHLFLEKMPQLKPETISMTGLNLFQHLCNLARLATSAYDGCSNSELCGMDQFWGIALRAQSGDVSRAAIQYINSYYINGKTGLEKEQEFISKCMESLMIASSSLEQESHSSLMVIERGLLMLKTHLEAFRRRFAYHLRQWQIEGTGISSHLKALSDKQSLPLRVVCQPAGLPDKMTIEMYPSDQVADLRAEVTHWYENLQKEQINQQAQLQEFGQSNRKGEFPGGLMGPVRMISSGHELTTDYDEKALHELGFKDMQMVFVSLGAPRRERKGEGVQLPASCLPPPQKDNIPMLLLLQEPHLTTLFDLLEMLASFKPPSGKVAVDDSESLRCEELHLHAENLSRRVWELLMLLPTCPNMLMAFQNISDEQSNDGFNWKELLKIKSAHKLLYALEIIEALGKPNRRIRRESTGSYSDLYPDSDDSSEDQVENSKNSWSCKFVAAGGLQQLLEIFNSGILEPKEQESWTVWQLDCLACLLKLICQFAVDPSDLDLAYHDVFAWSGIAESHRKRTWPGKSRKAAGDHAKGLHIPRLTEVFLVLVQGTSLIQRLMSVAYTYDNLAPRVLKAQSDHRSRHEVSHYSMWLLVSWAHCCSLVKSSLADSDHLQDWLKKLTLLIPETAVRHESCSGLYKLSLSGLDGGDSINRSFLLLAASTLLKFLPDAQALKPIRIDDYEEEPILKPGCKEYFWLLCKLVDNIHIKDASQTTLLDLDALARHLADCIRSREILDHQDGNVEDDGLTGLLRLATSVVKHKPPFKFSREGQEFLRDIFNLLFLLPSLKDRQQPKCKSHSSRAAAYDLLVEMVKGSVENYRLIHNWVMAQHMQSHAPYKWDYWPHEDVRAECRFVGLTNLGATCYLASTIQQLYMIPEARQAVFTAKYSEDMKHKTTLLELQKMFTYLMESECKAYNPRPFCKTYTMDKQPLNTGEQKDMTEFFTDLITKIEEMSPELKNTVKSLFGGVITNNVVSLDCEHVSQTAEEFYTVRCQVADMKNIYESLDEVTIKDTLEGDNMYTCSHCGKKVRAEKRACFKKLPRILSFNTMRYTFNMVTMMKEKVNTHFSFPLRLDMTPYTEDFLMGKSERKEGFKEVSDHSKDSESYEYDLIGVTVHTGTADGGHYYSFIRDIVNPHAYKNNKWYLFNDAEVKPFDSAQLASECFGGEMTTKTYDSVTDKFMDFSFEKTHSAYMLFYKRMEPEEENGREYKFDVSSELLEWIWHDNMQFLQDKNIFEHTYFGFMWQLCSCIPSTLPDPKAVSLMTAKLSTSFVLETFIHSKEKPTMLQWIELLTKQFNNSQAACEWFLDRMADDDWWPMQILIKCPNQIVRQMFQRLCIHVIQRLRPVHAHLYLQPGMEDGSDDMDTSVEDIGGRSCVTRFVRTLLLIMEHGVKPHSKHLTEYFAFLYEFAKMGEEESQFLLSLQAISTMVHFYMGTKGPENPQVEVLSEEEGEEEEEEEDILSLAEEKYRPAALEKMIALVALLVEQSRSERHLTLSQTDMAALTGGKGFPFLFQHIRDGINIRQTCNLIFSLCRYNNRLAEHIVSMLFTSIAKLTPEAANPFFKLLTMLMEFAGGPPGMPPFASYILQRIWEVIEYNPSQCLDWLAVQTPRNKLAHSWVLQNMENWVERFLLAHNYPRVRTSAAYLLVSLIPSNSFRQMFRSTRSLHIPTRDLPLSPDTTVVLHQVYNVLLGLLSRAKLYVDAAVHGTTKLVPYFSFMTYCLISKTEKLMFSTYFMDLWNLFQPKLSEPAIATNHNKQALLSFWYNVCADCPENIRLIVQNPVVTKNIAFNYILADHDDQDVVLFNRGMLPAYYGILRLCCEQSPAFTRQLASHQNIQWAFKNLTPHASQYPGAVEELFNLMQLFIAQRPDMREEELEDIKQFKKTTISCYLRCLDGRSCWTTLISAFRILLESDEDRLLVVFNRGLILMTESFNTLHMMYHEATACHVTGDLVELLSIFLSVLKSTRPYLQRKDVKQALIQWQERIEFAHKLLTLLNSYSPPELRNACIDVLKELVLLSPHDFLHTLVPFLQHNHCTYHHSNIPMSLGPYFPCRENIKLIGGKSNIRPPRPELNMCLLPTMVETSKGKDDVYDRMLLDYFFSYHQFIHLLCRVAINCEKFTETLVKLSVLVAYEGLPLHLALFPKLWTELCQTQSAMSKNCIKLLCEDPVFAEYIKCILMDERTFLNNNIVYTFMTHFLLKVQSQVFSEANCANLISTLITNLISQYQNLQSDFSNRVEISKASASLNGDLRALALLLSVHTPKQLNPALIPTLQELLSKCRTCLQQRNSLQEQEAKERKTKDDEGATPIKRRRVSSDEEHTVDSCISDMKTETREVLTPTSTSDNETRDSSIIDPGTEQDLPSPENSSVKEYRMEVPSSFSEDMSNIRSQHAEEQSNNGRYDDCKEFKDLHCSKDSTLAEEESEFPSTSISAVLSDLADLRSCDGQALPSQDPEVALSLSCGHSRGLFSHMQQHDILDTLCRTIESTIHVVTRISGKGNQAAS
How it was run: (§1)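 The table lists average log2 ratios of fragment over vehicle, from an unpaired t-test on global-median-normalised Spectronaut label-free quantities. Proteins with ≥2 unique peptides were used. Samples were HEK293T lysate (495 µg) treated in triplicate with fragment at 200 µM or vehicle for 3 h, then with Biotin-Ahx-Ub-VS (0.5 µM final) for 1 h, with labelled DUBs NeutrAvidin-enriched and run by diaPASEF LC-MS/MS.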

[2] = target: T1, USP36 (UniProt Q9P275)
T1 sequence (whole entry): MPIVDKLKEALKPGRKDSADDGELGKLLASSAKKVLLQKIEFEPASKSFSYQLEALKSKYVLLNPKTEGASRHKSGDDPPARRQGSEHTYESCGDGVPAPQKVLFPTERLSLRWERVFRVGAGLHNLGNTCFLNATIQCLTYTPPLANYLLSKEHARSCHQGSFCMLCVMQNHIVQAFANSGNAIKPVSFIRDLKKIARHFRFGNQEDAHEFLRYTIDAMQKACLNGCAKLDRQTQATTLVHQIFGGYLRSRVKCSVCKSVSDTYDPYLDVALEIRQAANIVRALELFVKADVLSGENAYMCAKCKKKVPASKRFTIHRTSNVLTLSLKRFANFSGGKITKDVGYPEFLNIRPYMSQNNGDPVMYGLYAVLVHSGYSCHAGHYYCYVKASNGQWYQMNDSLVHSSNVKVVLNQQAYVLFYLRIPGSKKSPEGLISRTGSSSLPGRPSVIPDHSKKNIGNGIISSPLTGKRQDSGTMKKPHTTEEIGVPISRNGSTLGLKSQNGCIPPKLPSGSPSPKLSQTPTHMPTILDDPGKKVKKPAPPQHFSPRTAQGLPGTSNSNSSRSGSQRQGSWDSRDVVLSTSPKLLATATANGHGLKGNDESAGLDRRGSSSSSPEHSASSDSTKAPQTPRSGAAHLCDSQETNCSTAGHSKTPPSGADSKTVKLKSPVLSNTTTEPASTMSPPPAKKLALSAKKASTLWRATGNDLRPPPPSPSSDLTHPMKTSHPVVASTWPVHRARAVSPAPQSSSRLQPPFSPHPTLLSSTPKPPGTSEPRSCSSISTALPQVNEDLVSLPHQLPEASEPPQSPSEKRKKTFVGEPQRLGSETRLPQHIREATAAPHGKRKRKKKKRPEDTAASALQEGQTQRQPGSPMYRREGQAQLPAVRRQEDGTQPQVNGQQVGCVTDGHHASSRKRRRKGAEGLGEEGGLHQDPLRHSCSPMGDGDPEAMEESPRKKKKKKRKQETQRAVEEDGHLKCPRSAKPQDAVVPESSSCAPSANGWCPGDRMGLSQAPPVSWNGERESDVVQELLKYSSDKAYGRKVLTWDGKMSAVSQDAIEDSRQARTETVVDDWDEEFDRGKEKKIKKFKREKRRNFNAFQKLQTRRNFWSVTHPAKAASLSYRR
How it was run: as §1

[3] = target: T2, USP38 (UniProt Q8NB14)
T2 sequence (whole entry): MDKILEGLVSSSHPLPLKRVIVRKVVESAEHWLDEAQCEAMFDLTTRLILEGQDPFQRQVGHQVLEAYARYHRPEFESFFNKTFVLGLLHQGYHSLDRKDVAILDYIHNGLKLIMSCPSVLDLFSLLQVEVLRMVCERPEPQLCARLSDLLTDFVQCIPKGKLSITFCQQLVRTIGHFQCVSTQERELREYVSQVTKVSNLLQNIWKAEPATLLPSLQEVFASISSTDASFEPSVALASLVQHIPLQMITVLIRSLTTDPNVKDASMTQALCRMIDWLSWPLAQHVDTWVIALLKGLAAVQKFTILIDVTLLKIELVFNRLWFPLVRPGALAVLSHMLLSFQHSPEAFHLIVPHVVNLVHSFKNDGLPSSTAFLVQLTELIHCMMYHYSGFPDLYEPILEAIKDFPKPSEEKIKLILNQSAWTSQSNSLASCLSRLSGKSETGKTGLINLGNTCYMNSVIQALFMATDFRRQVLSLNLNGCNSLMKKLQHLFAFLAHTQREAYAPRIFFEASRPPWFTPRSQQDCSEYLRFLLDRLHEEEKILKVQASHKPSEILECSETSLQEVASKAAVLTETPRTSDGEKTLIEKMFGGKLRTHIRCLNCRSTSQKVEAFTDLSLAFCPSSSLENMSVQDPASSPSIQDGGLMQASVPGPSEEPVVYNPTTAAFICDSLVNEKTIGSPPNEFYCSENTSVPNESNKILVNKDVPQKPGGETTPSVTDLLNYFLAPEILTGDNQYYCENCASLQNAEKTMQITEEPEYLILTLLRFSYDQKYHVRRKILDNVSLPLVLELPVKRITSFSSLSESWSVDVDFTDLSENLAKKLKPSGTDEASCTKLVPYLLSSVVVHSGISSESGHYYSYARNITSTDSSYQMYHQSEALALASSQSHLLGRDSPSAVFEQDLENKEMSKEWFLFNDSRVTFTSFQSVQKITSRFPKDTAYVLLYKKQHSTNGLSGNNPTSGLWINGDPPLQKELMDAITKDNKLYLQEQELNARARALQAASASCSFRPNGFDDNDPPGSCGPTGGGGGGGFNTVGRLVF
How it was run: as §1

[4] = target: T3, USP39 (UniProt Q53GS9)
T3 sequence (whole entry): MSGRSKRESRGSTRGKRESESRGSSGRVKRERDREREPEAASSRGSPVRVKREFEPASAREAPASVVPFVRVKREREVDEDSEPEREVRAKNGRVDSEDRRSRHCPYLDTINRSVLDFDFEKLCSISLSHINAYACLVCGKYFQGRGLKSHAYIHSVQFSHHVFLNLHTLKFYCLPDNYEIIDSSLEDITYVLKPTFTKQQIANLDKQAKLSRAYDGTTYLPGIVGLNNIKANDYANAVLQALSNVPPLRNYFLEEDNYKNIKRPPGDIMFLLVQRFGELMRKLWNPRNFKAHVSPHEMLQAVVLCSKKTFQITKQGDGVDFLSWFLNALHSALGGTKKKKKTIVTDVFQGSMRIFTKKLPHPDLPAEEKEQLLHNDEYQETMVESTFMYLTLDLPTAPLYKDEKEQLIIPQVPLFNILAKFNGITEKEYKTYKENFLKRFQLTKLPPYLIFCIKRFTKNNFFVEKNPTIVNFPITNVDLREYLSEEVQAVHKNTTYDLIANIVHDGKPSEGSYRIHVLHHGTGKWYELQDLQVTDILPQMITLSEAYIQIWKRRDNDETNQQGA
How it was run: as §1

[5] = target: T4, USP4 (UniProt Q13107)
T4 sequence (whole entry): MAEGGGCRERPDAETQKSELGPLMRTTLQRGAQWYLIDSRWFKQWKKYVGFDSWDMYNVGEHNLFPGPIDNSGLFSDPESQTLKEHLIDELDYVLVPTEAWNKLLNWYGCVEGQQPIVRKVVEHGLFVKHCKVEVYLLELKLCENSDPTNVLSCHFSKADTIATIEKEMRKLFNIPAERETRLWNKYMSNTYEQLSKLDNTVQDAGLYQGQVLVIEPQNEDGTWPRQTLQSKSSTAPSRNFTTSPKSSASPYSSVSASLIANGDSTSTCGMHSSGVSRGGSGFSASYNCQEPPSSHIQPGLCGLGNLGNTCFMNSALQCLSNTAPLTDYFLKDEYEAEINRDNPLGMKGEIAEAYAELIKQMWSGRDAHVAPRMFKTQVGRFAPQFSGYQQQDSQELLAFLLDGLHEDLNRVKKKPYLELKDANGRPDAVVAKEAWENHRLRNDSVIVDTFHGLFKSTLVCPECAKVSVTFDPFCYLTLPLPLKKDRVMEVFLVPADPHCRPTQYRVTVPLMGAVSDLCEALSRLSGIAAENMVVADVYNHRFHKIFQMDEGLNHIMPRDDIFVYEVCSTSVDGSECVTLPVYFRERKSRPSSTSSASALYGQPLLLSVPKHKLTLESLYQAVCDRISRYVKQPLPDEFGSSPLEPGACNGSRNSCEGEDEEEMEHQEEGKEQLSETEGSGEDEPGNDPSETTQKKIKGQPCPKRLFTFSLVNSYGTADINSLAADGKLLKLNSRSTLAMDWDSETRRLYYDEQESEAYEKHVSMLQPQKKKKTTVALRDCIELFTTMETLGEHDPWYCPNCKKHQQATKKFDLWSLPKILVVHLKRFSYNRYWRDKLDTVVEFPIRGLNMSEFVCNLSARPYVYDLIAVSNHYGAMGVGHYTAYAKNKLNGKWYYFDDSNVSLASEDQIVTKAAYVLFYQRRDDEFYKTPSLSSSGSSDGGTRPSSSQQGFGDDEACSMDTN
How it was run: as §1

Measured: log2 ratio of Biotin-Ahx-Ub-VS probe labelling

Cc1ccc(C)c(NC(=O)CCl)c1
inactive: [1] -0.458 | [2] -0.1 | [3] -0.159 | [4] 0.199 | [5] -0.443
